# Source: PubChem BioAssay
# NOMO-1 viab – STK33 inhibitor candidate reducing NOMO-1 cell viability; inhibition, % (no concentration beside the values); NOMO-1 AML viability, CellTiter-Glo luminescence, 72 h; 7.5% of 37,000 active; in the data active = inhibition above about 80%; inconclusive = no clear call, values can overlap the other calls
# PD-1 reversal – activators reversing PD-1 mediated T-cell inhibition. activation, % (test concentration not listed). 29,000 tested, under 10 active. primary human CD4 T cells, PD-L1 beads, CellTiter-Glo 96 h; call rule not given here;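 also: 0% = median vehicle wells and 100% = positive control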
# Shh pathway inh – Sonic Hedgehog pathway inhibition | AID 2313 | inhibition, % (no concentration beside the values) | Shh-LIGHT2 Gli-luciferase reporter, 30 h | 2.1% of 22,000 active;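 active = mean inhibition across valid replicates above about 65%, limit read from the data; inconclusive = mean under the limit, yet half or more replicates past it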;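 also: pathway switched on by Shh-conditioned medium diluted 1 in 25 in low serum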
# Numbers without * were called inactive; ? = inconclusive; / = no result given. Compounds with a hit are over-represented: about 7.7% of the library has one in this group of screens.
SMILES,NOMO-1 viab,PD-1 reversal,Shh pathway inh
CS(=O)(=O)N(CC(=O)Nc1ccc(Oc2ccccc2)cc1)c1ccc(F)c(Cl)c1,29,0,/
O=C(c1ccco1)N1N=C2c3ccccc3CCC2C1c1ccc(F)cc1 (configuration not stated),48,0,34
CCOc1ccc(S(=O)(=O)NCc2ccccc2)cc1-c1nc2c(C(C)(C)C)nn(C)c2c(=O)[nH]1,127*,-2,79*
Cc1c(Cl)cccc1N(CC(=O)Nc1cc(Cl)cc(Cl)c1)S(C)(=O)=O,22,0,/
CC1=CC(C)(C)N(S(=O)(=O)c2ccc(C)cc2)c2ccccc21,111*,-9,68*
Cc1ccc([N+](=O)[O-])cc1NC(=O)CSc1nnnn1C1CC2CCC1C2 (configuration not stated),-2,/,/
COc1ccc(S(=O)(=O)Nc2ccc3c(c2)C(=O)N([C@H](C)CO)C[C@H](C)[C@H](CN(C)Cc2ccc(C(F)(F)F)cc2)OCCCC[C@@H](C)O3)cc1,105*,-2,/
C[C@@H]1CN([C@H](C)CO)C(=O)c2cc(NC(=O)Cc3cn(C)c4ccccc34)ccc2O[C@H]1CN(C)C(=O)Nc1cccc2ccccc12,8,0,/
C[C@H]1CN([C@@H](C)CO)C(=O)c2cccc(NC(=O)Nc3ccc(C(F)(F)F)cc3)c2O[C@H]1CN(C)Cc1ccc(Oc2ccccc2)cc1,75,/,-13
COc1ccc(NC(=O)N(C)C[C@H]2OCCCC[C@@H](C)Oc3ccc(NS(=O)(=O)c4ccc(F)cc4)cc3C(=O)N([C@H](C)CO)C[C@@H]2C)cc1,25,1,-4
C[C@@H]1CN([C@@H](C)CO)C(=O)Cc2cc(NC(=O)Nc3ccccc3)ccc2O[C@@H]1CN(C)Cc1ccccc1,23,1,-5
Cc1ccc2oc(-c3ccc(Cl)c(NC(=O)COc4ccc(C)c(C)c4)c3)nc2c1,16,4,/
C[C@@H]1CN([C@@H](C)CO)C(=O)c2cccc(NC(=O)c3cnccn3)c2O[C@@H]1CN(C)Cc1ccncc1,3,1,4
COc1ccc([N+](=O)[O-])cc1NC(=O)C1(c2ccc(OC)c(OC)c2)CCCCC1,-5,-4,/
Cc1ccc(S(=O)(=O)N(C)C[C@@H]2Oc3ccc(NC(=O)Nc4ccc(C(F)(F)F)cc4)cc3CC(=O)N([C@H](C)CO)C[C@H]2C)cc1,66,2,/
C=Cc1ccc(O[C@@H]2O[C@H](CO)[C@@H](O)[C@H](O)[C@H]2O[C@@H]2O[C@@H](C)[C@H](O)[C@@H](O)[C@H]2O)cc1,2,3,-5
C[C@H](CO)N1C[C@H](C)[C@H](CN(C)Cc2ccc(Oc3ccccc3)cc2)Oc2ccc(NC(=O)Cc3ccccc3)cc2C1=O,69,/,/
COc1ccc(NC(=O)CNC(=O)c2ccccc2)cc1Cl,14,0,/
CC(=O)n1c(-c2ccc(C)cc2)cc(-c2ccc(C)cc2)c(C#N)c1=O,17,1,12
CS(=O)(=O)N(CC(=O)Nc1cc(C(F)(F)F)ccc1Cl)c1ccccc1,20,1,/
CC1(C)[C@@H]2CC=C(CO[C@@H]3O[C@H](CO[C@@H]4O[C@@H](CO)[C@H](O)[C@H]4O)[C@@H](O)[C@H](O)[C@H]3O)[C@H]1C2,-7,5,-3
C[C@@H]1CN([C@@H](C)CO)C(=O)c2cc(NC(=O)C3CC3)ccc2O[C@@H]1CN(C)Cc1ccc(C(=O)Nc2ccccc2N)cc1,105*,-2,/
CS(=O)(=O)N1CCN(CC(O)Cn2c3ccc(Cl)cc3c3cc(Cl)ccc32)CC1 (configuration not stated),20,/,/
Cc1ccc(CN2C(=O)C(O)(CC(=O)c3c(C)coc3C)c3cc(Cl)ccc32)cc1 (configuration not stated),128*,1,/
COc1cccc(/C=N/O)c1O,8,-1,24
SMILES,NOMO-1 viab,PD-1 reversal,Shh pathway inh
C[C@@H]1CN([C@H](C)CO)C(=O)c2cccc(NC(=O)Nc3ccc4c(c3)OCO4)c2O[C@@H]1CN(C)Cc1ccc(Oc2ccccc2)cc1,32,/,-14
CC1C(O)C(N(C)C)CC2COCC21 (configuration not stated),13,1,-18
COc1cc(NC(=O)CSc2nc(C)cc(=O)[nH]2)c(OC)cc1Cl,1,/,/
O=C(CC1(O)C(=O)N(Cc2ccc(Cl)cc2)c2ccc(Cl)cc21)c1ccc2c(c1)OCCO2 (configuration not stated),129*,-2,/
Cc1ccc(NC(=O)c2ccc(OC(C)C(=O)Nc3ccccc3)cc2)cc1 (configuration not stated),47,/,/
Cc1cccc(NC(=O)CN(c2cc(Cl)c(Cl)cc2Cl)S(C)(=O)=O)c1,50,-2,/
COc1ccc(S(=O)(=O)Nc2cccc3c2O[C@H](CN(C)Cc2ccc(C(=O)Nc4ccccc4N)cc2)[C@@H](C)CN([C@@H](C)CO)C3=O)cc1,129*,-2,/
Cc1ccc(OCC(=O)Nc2ccc3oc(-c4cccnc4)nc3c2)cc1C,20,/,/
COc1ccc(/C=N/n2c(=O)c3c(ncn3/N=C/c3ccc(OC)cc3)n(C)c2=O)cc1,11,0,/
COc1ccc(C(=O)CC2(O)C(=O)N(Cc3ccc(Cl)c(Cl)c3)c3ccccc32)cc1OC (configuration not stated),43,1,/
COc1ccc(-c2cc(C(F)(F)F)nc(SCC(=O)N(C)c3ccccc3)n2)cc1OC,49,-5,/
Cc1ccc(NC(=O)CSc2c(C)n[nH]c2C)cc1Cl,-11,1,/
COC(=O)c1sc(NC(=O)COc2ccc(C(C)C)cc2)c(C#N)c1C,46,2,/
Cc1ccc(S(=O)(=O)Nc2ccc3c(c2)C(=O)N([C@H](C)CO)C[C@H](C)[C@H](CN(C)Cc2ccc(C(F)(F)F)cc2)OCCCC[C@@H](C)O3)cc1,126*,-7,-8
C[C@@H]1CN([C@H](C)CO)C(=O)Cc2cc(NC(=O)CCCCCC(=O)Nc3ccccc3N)ccc2O[C@@H]1CN(C)CC1CCCCC1,133*,-1,/
Cc1ccc(-c2nnc3c4ccccc4c(C)nn23)cc1S(=O)(=O)NCC1CCCO1 (configuration not stated),36,-1,/
C[C@@H]1CCCCO[C@H](CN(C)CC2CCCCC2)[C@@H](C)CN([C@H](C)CO)C(=O)c2cc(NC(=O)Nc3ccc(C(F)(F)F)cc3)ccc2O1,112*,-14,37
C[C@@H]1CCCCO[C@H](CN(C)Cc2ccc(Cl)c(Cl)c2)[C@@H](C)CN([C@H](C)CO)C(=O)c2cc(NC(=O)Cc3ccccc3)ccc2O1,44,-5,4
N#CCCN(CCC#N)C(=O)c1cc(-c2ccccc2)nc2ccccc12,17,/,/
COc1ccc(C2(CNC(=O)c3ccc(OC)c([N+](=O)[O-])c3)CCCC2)cc1OC,14,-3,/
C[C@@H]1CN([C@H](C)CO)C(=O)Cc2cc(NS(=O)(=O)c3ccccc3)ccc2O[C@H]1CN(C)Cc1ccccc1,20,/,17
C[C@H](CO)N1C[C@H](C)[C@@H](CN(C)C(=O)Nc2cccc3ccccc23)Oc2c(NC(=O)Nc3ccc(F)cc3)cccc2C1=O,21,0,80*
CCOC(=O)CSc1nc(Nc2ccccc2)c2cnc(N3CCOCC3)nc2n1,112*,-3,42
